# Measured values published in the supplement of paper PMC8728848.
# Many of the other results were omitted from the sample, so the strongest signals are more common in it than they were.
# Tests used:
# Experiment in all cases: glycan array binding signal (z-score within array); higher = stronger binding
# [1] = tested on: Fuc(a1-2)Gal(b1-4)[Fuc(a1-3)]GlcNAc(b1-2)[Fuc(a1-2)Gal(b1-4)[Fuc(a1-3)]GlcNAc(b1-4)]Man(a1-3)[Fuc(a1-2)Gal(b1-4)[Fuc(a1-3)]GlcNAc(b1-2)Man(a1-6)]Man(b1-4)GlcNAc(b1-4)GlcNAc; details: glycan notation: IUPAC condensed, linker removed
# Outline: (§1)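 Glycan array binding is given as a within-array Z-score, which can be read as non-binding when negative. The arrays, 3228 of them, came from the Consortium for Functional Glycomics database and were retained only where the protein sequence was available. Z-scores were averaged across arrays of the same protein sequence at different concentrations or buffers and across linkers.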
# [2] = tested on: Fuc(a1-2)[Gal(a1-3)]Gal(b1-4)[Fuc(a1-3)]GlcNAc(b1-3)GalNAc; details: glycan notation: IUPAC condensed, linker removed
# Outline: as §1
# Fuc(a1-2)[Gal(a1-3)]Gal = details: glycan notation: IUPAC condensed, linker removed
# Outline: as §1
# [3] = tested on: Fuc(a1-2)Gal6S(b1-3)GlcNAc; details: glycan notation: IUPAC condensed, linker removed
# Outline: as §1
# [4] = tested on: Fuc(a1-2)[Gal(a1-3)]Gal(b1-4)GlcNAc(b1-3)[Fuc(a1-2)[Gal(a1-3)]Gal(b1-4)GlcNAc(b1-6)]GalNAc; details: glycan notation: IUPAC condensed, linker removed
# Outline: as §1
# [5] = tested on: Fuc(a1-2)Gal6S(b1-4)GlcNAc; details: glycan notation: IUPAC condensed, linker removed
# Outline: as §1
# [6] = tested on: Fuc(a1-2)Gal6S(b1-4)Glc6S; details: glycan notation: IUPAC condensed, linker removed
# Outline: as §1
# Fuc(a1-2)Gal = details: glycan notation: IUPAC condensed, linker removed
# Outline: as §1
# [7] = tested on: Fuc(a1-2)Gal(b1-4)[Fuc(a1-3)]GlcNAc(b1-3)Gal(b1-4)[Fuc(a1-3)]GlcNAc; details: glycan notation: IUPAC condensed, linker removed
# Outline: as §1
# [8] = tested on: Fuc(a1-2)Gal(b1-4)[Fuc(a1-3)]GlcNAc(b1-2)Man(a1-3)[Fuc(a1-2)Gal(b1-4)[Fuc(a1-3)]GlcNAc(b1-2)Man(a1-6)]Man(b1-4)GlcNAc(b1-4)GlcNAc; details: glycan notation: IUPAC condensed, linker removed
# Outline: as §1
# [9] = tested on: Fuc(a1-2)Gal(b1-4)[Fuc(a1-3)]GlcNAc(b1-3)GalNAc; details: glycan notation: IUPAC condensed, linker removed
# Outline: as §1
# [10] = tested on: Fuc(a1-2)Gal(b1-4)[Fuc(a1-3)]GlcNAc; details: glycan notation: IUPAC condensed, linker removed
# Outline: as §1
# [11] = tested on: Fuc(a1-2)[Gal(a1-3)]Gal(b1-4)Glc; details: glycan notation: IUPAC condensed, linker removed
# Outline: as §1
# [12] = tested on: Fuc(a1-2)Gal(b1-4)[Fuc(a1-3)]GlcNAc(b1-3)Gal(b1-4)[Fuc(a1-3)]GlcNAc(b1-3)Gal(b1-4)[Fuc(a1-3)]GlcNAc; details: glycan notation: IUPAC condensed, linker removed
# Outline: as §1
# [13] = tested on: Fuc(a1-2)[Gal(a1-3)]Gal(b1-4)GlcNAc(b1-3)GalNAc; details: glycan notation: IUPAC condensed, linker removed
# Outline: as §1
# [14] = tested on: Fuc(a1-2)Gal3S(b1-4)GlcNAc; details: glycan notation: IUPAC condensed, linker removed
# Outline: as §1
# [15] = tested on: Fuc(a1-2)[Gal(a1-4)]Gal(b1-4)GlcNAc; details: glycan notation: IUPAC condensed, linker removed; mutation: R125K
# Outline: as §1
# [16] = tested on: Fuc(a1-2)[Gal(a1-3)]Gal(b1-4)GlcNAc(b1-2)Man(a1-3)[Fuc(a1-2)[Gal(a1-3)]Gal(b1-4)GlcNAc(b1-2)Man(a1-6)]Man(b1-4)GlcNAc(b1-4)[Fuc(a1-6)]GlcNAc; details: glycan notation: IUPAC condensed, linker removed
# Outline: as §1
# Fuc(a1-2)Gal6S(b1-4)Glc = details: glycan notation: IUPAC condensed, linker removed
# Outline: as §1
# [17] = tested on: Fuc(a1-2)[Gal(a1-3)]Gal(b1-3)GlcNAc(b1-2)Man(a1-3)[Fuc(a1-2)[Gal(a1-3)]Gal(b1-3)GlcNAc(b1-2)Man(a1-6)]Man(b1-4)GlcNAc(b1-4)GlcNAc; details: glycan notation: IUPAC condensed, linker removed
# Outline: as §1
# Sequence of PILRb (Mus musculus), Q2YSF2 (Q2YSF2 entry or part of it): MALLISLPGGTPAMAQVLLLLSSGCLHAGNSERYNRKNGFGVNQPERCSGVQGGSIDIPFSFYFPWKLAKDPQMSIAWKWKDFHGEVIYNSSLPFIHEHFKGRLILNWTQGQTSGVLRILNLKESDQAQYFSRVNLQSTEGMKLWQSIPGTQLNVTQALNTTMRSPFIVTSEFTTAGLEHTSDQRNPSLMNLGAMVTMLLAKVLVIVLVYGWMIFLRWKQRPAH
# Sequence of PILRa (Mus musculus), Q2YSF3 (Q2YSF3 entry or part of it): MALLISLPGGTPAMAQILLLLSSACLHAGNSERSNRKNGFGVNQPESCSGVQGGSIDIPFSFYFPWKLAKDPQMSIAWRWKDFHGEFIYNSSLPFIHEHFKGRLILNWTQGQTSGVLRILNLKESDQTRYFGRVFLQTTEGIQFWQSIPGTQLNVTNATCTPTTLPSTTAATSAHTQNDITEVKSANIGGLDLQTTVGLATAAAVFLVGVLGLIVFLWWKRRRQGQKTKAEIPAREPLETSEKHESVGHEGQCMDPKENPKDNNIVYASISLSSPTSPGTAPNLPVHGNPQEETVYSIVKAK
# Sequence of Avaren (Actinomycete K97) (chain, as listed by the source): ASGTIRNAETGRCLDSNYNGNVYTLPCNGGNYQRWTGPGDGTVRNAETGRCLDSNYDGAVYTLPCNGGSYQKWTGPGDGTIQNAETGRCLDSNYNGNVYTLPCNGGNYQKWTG
# Sequence of Neurocan (Homo sapiens), O14594 (O14594 other isoform, or with tags, fused parts or gaps): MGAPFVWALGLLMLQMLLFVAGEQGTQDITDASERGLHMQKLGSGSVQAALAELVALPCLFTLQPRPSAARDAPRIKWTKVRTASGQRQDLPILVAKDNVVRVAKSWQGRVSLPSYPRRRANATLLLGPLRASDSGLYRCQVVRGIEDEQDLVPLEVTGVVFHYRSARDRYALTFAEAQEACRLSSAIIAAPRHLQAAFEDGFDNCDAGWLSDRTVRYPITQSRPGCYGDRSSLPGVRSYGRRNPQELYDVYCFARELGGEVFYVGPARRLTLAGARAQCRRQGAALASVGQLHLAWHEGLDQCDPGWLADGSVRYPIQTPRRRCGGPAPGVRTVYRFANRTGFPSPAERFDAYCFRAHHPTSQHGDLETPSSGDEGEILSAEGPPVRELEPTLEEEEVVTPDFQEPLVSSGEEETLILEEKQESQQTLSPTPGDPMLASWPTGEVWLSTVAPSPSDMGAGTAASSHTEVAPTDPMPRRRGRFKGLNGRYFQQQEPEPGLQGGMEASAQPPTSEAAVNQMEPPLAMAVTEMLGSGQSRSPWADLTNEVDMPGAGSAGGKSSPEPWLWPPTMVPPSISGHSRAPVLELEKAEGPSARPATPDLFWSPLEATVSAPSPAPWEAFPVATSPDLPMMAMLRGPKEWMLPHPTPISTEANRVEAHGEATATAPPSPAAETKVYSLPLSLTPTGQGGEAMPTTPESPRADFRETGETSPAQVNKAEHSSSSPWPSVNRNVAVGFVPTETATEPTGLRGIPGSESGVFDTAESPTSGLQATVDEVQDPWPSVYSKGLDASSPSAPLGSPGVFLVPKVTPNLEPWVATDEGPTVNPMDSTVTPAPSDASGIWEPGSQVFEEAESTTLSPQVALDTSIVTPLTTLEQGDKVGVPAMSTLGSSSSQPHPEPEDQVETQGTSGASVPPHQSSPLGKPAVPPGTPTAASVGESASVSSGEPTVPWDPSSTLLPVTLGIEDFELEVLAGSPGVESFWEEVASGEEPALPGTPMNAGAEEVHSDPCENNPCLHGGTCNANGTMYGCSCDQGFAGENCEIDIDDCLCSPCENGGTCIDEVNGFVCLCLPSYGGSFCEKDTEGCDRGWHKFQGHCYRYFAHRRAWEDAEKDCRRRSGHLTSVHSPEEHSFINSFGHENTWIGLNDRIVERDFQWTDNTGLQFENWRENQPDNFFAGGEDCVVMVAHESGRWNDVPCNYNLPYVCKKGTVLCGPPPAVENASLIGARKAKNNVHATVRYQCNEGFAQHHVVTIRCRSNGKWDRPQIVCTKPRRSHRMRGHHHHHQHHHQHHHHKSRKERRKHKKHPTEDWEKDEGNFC
# Sequence of SRLC (Mus musculus), Q8VIF6 (Q8VIF6 other isoform, or with tags, fused parts or gaps): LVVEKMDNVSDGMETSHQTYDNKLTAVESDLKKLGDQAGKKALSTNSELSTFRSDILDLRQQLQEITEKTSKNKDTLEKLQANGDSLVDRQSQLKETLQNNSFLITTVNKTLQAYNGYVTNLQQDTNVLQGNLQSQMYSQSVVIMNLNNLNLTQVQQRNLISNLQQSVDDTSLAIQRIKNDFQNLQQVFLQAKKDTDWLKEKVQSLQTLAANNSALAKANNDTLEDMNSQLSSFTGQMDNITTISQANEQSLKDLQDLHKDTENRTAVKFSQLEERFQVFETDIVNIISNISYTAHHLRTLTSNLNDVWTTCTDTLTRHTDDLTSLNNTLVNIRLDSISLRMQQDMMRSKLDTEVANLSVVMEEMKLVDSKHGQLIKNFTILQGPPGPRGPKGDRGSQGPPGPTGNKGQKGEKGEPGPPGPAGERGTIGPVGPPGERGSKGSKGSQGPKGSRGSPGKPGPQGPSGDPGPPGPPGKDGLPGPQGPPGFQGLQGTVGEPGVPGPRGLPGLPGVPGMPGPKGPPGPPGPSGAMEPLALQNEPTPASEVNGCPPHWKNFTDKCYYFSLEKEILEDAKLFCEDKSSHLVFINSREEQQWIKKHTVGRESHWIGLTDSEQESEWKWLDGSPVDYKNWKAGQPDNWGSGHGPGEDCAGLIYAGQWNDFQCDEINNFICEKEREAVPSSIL
# Sequence of 6RG (Lolium perenne) (chain, as listed by the source): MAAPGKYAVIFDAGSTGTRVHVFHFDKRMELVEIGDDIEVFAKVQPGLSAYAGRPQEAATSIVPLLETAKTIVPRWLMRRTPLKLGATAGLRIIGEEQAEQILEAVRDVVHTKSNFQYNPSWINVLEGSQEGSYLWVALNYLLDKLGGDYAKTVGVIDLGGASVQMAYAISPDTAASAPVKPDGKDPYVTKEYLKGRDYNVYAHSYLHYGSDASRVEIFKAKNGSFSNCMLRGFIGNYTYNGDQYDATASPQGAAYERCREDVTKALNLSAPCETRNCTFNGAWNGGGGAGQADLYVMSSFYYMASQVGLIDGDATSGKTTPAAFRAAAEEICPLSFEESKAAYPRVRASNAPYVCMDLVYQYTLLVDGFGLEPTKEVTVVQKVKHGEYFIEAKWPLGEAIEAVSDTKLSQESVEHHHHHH
# Sequence of Regenerating Gene IV (Homo sapiens), Q9BYZ8 (Q9BYZ8 whole entry, looked up): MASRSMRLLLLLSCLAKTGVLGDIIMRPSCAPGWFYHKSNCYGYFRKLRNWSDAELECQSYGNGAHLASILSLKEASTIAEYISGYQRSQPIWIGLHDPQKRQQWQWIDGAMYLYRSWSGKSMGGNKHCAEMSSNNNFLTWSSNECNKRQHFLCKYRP
# Sequence of CHI3L1 (Homo sapiens), P36222 (P36222 whole entry): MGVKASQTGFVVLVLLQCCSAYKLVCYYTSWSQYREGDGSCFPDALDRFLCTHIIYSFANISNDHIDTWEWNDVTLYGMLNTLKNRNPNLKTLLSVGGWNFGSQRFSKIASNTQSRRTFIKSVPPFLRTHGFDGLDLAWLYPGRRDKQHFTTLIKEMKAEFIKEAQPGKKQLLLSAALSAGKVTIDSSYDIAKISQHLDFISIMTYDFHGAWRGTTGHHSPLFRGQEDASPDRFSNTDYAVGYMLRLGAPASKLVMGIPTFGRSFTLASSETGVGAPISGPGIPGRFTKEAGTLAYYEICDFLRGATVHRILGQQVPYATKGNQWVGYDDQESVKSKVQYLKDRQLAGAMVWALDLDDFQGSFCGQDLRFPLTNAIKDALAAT
# Sequence of wLAT-1A (Homo sapiens), Q01650 (Q01650 whole entry): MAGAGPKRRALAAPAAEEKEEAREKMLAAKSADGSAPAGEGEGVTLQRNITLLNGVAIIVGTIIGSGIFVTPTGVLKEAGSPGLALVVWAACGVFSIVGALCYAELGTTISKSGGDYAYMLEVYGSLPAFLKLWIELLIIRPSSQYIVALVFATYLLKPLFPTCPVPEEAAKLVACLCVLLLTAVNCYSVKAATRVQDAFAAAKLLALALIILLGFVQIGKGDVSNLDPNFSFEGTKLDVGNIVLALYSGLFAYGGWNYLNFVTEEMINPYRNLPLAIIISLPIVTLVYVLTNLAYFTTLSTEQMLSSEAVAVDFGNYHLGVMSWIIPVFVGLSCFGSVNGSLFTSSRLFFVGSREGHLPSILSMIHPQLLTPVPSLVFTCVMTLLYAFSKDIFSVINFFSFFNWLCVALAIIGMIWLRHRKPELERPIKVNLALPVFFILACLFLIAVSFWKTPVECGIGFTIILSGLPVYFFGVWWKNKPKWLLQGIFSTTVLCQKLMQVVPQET
# Sequence of Aggrecan (Rattus norvegicus), NP_071526 (chain, as listed by the source): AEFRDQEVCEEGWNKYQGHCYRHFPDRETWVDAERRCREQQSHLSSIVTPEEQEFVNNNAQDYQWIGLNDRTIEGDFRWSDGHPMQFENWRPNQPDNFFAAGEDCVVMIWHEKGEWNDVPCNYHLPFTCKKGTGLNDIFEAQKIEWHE
# Sequence of 6RG (Lolium perenne), B9U140 (B9U140 entry or part of it): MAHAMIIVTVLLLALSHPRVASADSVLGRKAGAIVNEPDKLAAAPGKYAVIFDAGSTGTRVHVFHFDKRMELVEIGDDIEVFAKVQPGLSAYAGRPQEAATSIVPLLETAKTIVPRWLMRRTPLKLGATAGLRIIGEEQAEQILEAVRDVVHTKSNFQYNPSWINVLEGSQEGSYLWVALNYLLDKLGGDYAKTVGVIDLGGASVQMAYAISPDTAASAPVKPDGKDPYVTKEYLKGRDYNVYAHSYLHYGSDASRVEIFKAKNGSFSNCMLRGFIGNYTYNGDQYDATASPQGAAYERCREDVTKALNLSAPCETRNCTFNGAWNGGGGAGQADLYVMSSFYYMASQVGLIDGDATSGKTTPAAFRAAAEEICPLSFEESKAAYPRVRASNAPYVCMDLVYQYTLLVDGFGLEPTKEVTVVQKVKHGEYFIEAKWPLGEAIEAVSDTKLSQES
substance,measurement,setting,value
"Neurocan (Homo sapiens), O14594",glycan array binding signal (z-score),[1],2.6
same,glycan array binding signal (z-score),[2],0.513
"Aggrecan (Rattus norvegicus), NP_071526",glycan array binding signal (z-score),Fuc(a1-2)[Gal(a1-3)]Gal,-0.088
MpAFP RI GFP (Marinomonas primoryensis),glycan array binding signal (z-score),[3],-0.023
same,glycan array binding signal (z-score),[4],-0.23
"wLAT-1A (Homo sapiens), Q01650",glycan array binding signal (z-score),[5],-0.807
"Regenerating Gene IV (Homo sapiens), Q9BYZ8",glycan array binding signal (z-score),[6],3.23
same,glycan array binding signal (z-score),Fuc(a1-2)Gal,0.024
"SRLC (Mus musculus), Q8VIF6",glycan array binding signal (z-score),[5],-0.208
same,glycan array binding signal (z-score),Fuc(a1-2)[Gal(a1-3)]Gal,-0.233
6RG (Lolium perenne),glycan array binding signal (z-score),[7],-0.204
same,glycan array binding signal (z-score),Fuc(a1-2)Gal,-0.033
"PILRb (Mus musculus), Q2YSF2",glycan array binding signal (z-score),[8],2.37
same,glycan array binding signal (z-score),[1],0.151
same,glycan array binding signal (z-score),[9],11.4
same,glycan array binding signal (z-score),[10],-0.235
same,glycan array binding signal (z-score),[11],-0.137
same,glycan array binding signal (z-score),[2],3.94
"6RG (Lolium perenne), B9U140",glycan array binding signal (z-score),[6],0.291
"PILRa (Mus musculus), Q2YSF3",glycan array binding signal (z-score),[12],-0.134
same,glycan array binding signal (z-score),[7],1.82
same,glycan array binding signal (z-score),[9],1.77
same,glycan array binding signal (z-score),[10],-0.097
same,glycan array binding signal (z-score),[13],-0.185
same,glycan array binding signal (z-score),[2],0.044
"Siglec-8 (Homo sapiens), Q9NYZ4",glycan array binding signal (z-score),[14],-0.157
same,glycan array binding signal (z-score),[3],0.008
same,glycan array binding signal (z-score),[6]; mutation: R125K,-0.235
same,glycan array binding signal (z-score),[4]; mutation: R125K,2.31
same,glycan array binding signal (z-score),[11],0.008
same,glycan array binding signal (z-score),[15],-0.066
"CHI3L1 (Homo sapiens), P36222",glycan array binding signal (z-score),[16],-0.116
same,glycan array binding signal (z-score),[2],-0.1
Avaren (Actinomycete K97),glycan array binding signal (z-score),[10],-0.134
same,glycan array binding signal (z-score),Fuc(a1-2)Gal6S(b1-4)Glc,-0.124
same,glycan array binding signal (z-score),[17],-0.036
